Active and inactive are the calls of the source. Rule for the calls: active = hit-call score of the fitted dose curve at least 0.9, where 1 is the maximum; inactive = score below 0.9.
Assay: ATG_TAL_CIS: Attagene CIS-FACTORIAL HepG2 Assay for human TAL Basal Promoter (AID 2282966);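 note: background control endpoint measuring basal TAL promoter reporter mRNA not a specific factor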
Settings: HepG2 Attagene cis-factorial TAL promoter reporter; actives raise or lower the signal
Procedure, shortened: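 Readout: reporter mRNA, fluorescence by CE. System: HepG2, transient multi-reporter transfection, endogenous TF activity. Exposure: 24 h. Analysis: bidirectional, DMSO-normalized; background control.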

outcome, inactive:
C[C@]12CC[C@@H]3c4ccc(O)cc4CC[C@H]3[C@@H]1C[C@@H](O)[C@@H]2O, FC(OC(F)(F)C(F)(F)C(F)(F)F)C(F)(F)F (configuration not stated), CCC(=O)O, Oc1cccc2c(O)cccc12, CC1=NN(c2ccccc2)C(=O)C1, Nc1ccc(O)c(C(=O)O)c1, O=C(C=C(O)C(F)(F)F)C(F)(F)F, CCCCCC(C)OC(=O)COc1ccc(Cl)c2cccnc12 (configuration not stated), COc1cccc(O)c1, O=C(F)C(F)(F)C(F)(F)C(F)(F)C(F)F, O=C(Nc1cccc([N+](=O)[O-])c1)c1cc2ccccc2cc1O, O=P(O)(O)CCC(F)(F)C(F)(F)C(F)(F)C(F)(F)C(F)(F)C(F)(F)C(F)(F)C(F)(F)F, CCOC=O, Oc1ccc(Cc2ccccc2O)cc1, O=CC(F)(F)C(F)(F)C(F)(F)C(F)F, CCCCCCCCCCCC[N+](C)(C)CCCCCCCCCCCC, CCc1ccccc1O
